The supplement of paper PMC13380429

What was measured:
[1] = tested on: Vero E6 infected with SARS-CoV-2; assay: morphology score (similarity to uninfected cells); higher = more like uninfected cells; conditions: 24 h
[2] = tested on: Vero E6 infected with SARS-CoV-2; assay: SARS-CoV-2 infection rate relative to infected DMSO; higher = more infection, active = 60 or less; conditions: 24 h

| SMILES | morphology score [1] | SARS-CoV-2 infection rate [2] |
| --- | --- | --- |
| C=CC(=O)Nc1cc(Nc2nccc(-c3cn(C)c4ccccc34)n2)c(OC)cc1N(C)CCN(C)C [osimertinib] (10 µM) | -0.27 | 110% (inactive) |
| CNC(=S)C1(c2ccccn2)CCCS1 (centres undefined) [picartamide] (10 µM) | -0.0189 | 106% (inactive) |
| CC(C)(C)CC(C)(C)c1cc(Cc2cc(C(C)(C)CC(C)(C)C)cc(-n3nc4ccccc4n3)c2O)c(O)c(-n2nc3ccccc3n2)c1 [bisoctrizole] (10 µM) | -0.0457 | 114% (inactive) |
| NC(=O)NCCC[C@H](N)C(=O)O [L-citrulline] (10 µM) | 0.035 | 112% (inactive) |
| Cn1ncc(Cl)c1-c1cc(C(=O)N[C@H](CN)Cc2cccc(F)c2)sc1Cl (10 µM) | 0.197 | 107% (inactive) |
| CC(C(=O)O)c1ccc(C(=O)c2cccs2)cc1 (centres undefined) [suprofen] (10 µM) | 0.123 | 108% (inactive) |
| CC[C@@H](C)c1ccc(NC(=O)Cn2cnc3c2c(=O)n(C)c(=O)n3C)cc1 (racemic) (10 µM) | 0.119 | 92% (inactive) |
| C[C@H](N)C(=O)O [L-alanine] (10 µM) | -0.118 | 111% (inactive) |
| CCC[N+]12[C@H](O)[C@@H](CC)[C@@H]3C[C@H]1[C@@H]1N(C)c4ccccc4[C@]14C[C@H]2[C@@H]3[C@H]4O [neo-gilurytmal] (10 µM) | -0.0363 | 116% (inactive) |
| CN1Cc2ccccc2[C@@H]2c3cccc4[nH]cc(c34)C[C@H]21 (10 µM) | 0.609 | 95.5% (inactive) |
| Cc1[nH]c2ccc(O)cc2c1CCN [2-methyl-5-hydroxytryptamine] (10 µM) | 0.00237 | 108% (inactive) |
| Cn1c(=O)n(-c2ccc(C(C)(C)C#N)cc2)c2c3cc(-c4cnc5ccccc5c4)ccc3ncc21 (10 µM) | 0.0712 | 98% (inactive) |
| C[C@@H](O)[C@H]1C(=O)N2C(C(=O)O)=C(S[C@@H]3CN[C@H](CNS(N)(=O)=O)C3)[C@H](C)[C@H]12 [doripenem] (10 µM) | 0.131 | 100% (inactive) |
| Clc1cccc(N2CCNCC2)c1 (10 µM) | 0.0057 | 114% (inactive) |
| CNNCc1ccc(C(=O)NC(C)C)cc1 [procarbazine] (10 µM) | 0.133 | 106% (inactive) |
| NCCCNCCCCNCCCN [spermine] (10 µM) | 0.0211 | 107% (inactive) |
| CCCCN(CCCC)CCC(O)c1cc2c(Cl)cc(Cl)cc2c2cc(C(F)(F)F)ccc12 (centres undefined) [halofantrine] (10 µM) | 0.406 | 79.5% (inactive) |
| O=c1ccc2cc3ccoc3cc2o1 [psoralen] (10 µM) | -0.0337 | 108% (inactive) |
| COCCN1CCN(Cc2ccc(-c3n[nH]c4c3C(=O)c3c(NC(=O)NN5CCOCC5)cccc3-4)cc2)CC1 (10 µM) | -0.35 | 117% (inactive) |
| CO[C@@]12[C@H](COC(N)=O)C3=C(C(=O)C(C)=C(N)C3=O)N1C[C@@H]1N[C@@H]12 [mitomycin-C] (10 µM) | 0.101 | 104% (inactive) |
| Nc1nc(Cl)nc2c1ncn2[C@@H]1O[C@H](CO)[C@@H](O)[C@H]1O [2-chloroadenosine] (10 µM) | -0.0246 | 105% (inactive) |

| SMILES | morphology score [1] | SARS-CoV-2 infection rate [2] |
| --- | --- | --- |
| c1ccc(CC2=NCCN2)cc1 [tolazoline] (10 µM) | 0.146 | 99.5% (inactive) |
| CCCCCCNC(=O)Nc1ccc(S(=O)(=O)Nc2ccc(CCNC[C@H](O)COc3ccc(O)cc3)cc2)cc1 (10 µM) | -0.167 | 112% (inactive) |
| O=C(C[S+]([O-])C(c1ccccc1)c1ccccc1)NO (centres undefined) [adrafinil] (10 µM) | 0.2 | 100% (inactive) |
| N#Cc1ccc(Oc2ccc3c(c2)COB3O)cc1 [crisaborole] (10 µM) | 0.0741 | 105% (inactive) |
| CC[C@H](C)[C@H](N)C(=O)O [isoleucine] (10 µM) | 0.202 | 106% (inactive) |
| CNCC(O)c1ccc(OC(=O)C(C)(C)C)c(OC(=O)C(C)(C)C)c1 (centres undefined) [dipivefrine] (10 µM) | 0.127 | 89.5% (inactive) |
| CC(=O)N(O)C/C=C/c1cccc(Oc2ccccc2)c1 (10 µM) | 0.0937 | 97.5% (inactive) |
| Clc1ccc(C(c2ccc(Cl)cc2)C(Cl)(Cl)Cl)cc1 (10 µM) | 0.0848 | 106% (inactive) |
| CN1CC[C@@H](NC(=O)Nc2ccc(C#N)cc2)C[C@@H]1c1nc2ccccc2[nH]1 [glasdegib] (10 µM) | 0.066 | 100% (inactive) |
| CC1(C)C(=O)N(CCN2CCC(C(=O)c3ccc(F)cc3)CC2)c2ccccc21 (10 µM) | -0.158 | 110% (inactive) |
| CCOC(=O)N1CSC[C@H]1C(=O)O [telmesteine] (10 µM) | 0.00511 | 99.5% (inactive) |
| O=C(O)/C=C/c1ccc(-c2ccc(O)c(C34CC5CC(CC(C5)C3)C4)c2)cc1 [adarotene] (10 µM) | 0.00299 | 100% (inactive) |
| CC1=C(C(=O)O)N2C(=O)[C@@H](NC(=O)[C@H](N)c3ccccc3)[C@H]2SC1 [cephalexin] (10 µM) | 0.0139 | 112% (inactive) |
| CCc1ccc(OCc2ccccc2C(=O)Nc2ccc3nc(C)cc(N)c3c2)cc1 (0.833333 µM) | 0.313 | 89% (inactive) |
| O=C(O)c1ccc(N2C(=O)/C(=C/c3ccc(-c4ccc([N+](=O)[O-])cc4)o3)C=C2c2ccccc2)cc1 (10 µM) | 0.184 | 93% (inactive) |
| CN(C)CCn1cc(S(=O)(=O)c2cccc(F)c2)c2cccnc21 (10 µM) | -0.0241 | 109% (inactive) |
| O=C1CC[C@@](c2ccccc2)(C2CCN(Cc3ccc(I)cc3)CC2)C(=O)N1 [iododexetimide] (10 µM) | -0.0136 | 100% (inactive) |
| CC(C)(C)c1cc(NC(=O)Nc2ccc(-c3cn4c(n3)sc3cc(OCCN5CCOCC5)ccc34)cc2)no1 [quizartinib] (10 µM) | 0.177 | 97.5% (inactive) |
| CO[C@@H](C(=O)N1Cc2[nH]nc(NC(=O)c3ccc(N4CCN(C)CC4)cc3)c2C1)c1ccccc1 [danusertib] (10 µM) | 0.109 | 115% (inactive) |
| CS(=O)(=O)c1cccc(CNc2nc(Nc3ccc4c(c3)CCC(=O)N4)ncc2C(F)(F)F)c1 (0.833333 µM) | 0.138 | 114% (inactive) |
| CCCCCCCCCCCC(=O)O [lauric-acid] (10 µM) | 0.185 | 96.5% (inactive) |

| SMILES | morphology score [1] | SARS-CoV-2 infection rate [2] |
| --- | --- | --- |
| CCn1c(=O)c(-c2ccc(Cl)cc2Cl)cc2cnc(Nc3ccc(N4CCNCC4)c(F)c3)nc21 (0.833333 µM) | 0.097 | 106% (inactive) |
| Cc1cc(C)c(N(Cc2ccccc2)S(=O)(=O)c2ccc(OCCNC(=O)c3cc4ccccc4o3)cc2)c(C(=O)NO)c1 (0.833333 µM) | -0.0297 | 96% (inactive) |
| CO[C@H]1/C=C\C=C(/C)C(=O)NC2=CC(=O)C(NCCN(C)C)=C(C[C@@H](C)C[C@H](OC)[C@H](O)[C@@H](C)/C=C(\C)[C@@H]1OC(N)=O)C2=O [alvespimycin] (10 µM) | 0.255 | 91% (inactive) |
| CC[N+](CC)(CC(=O)Nc1c(C)cccc1C)Cc1ccccc1 [denatonium-benzoate] (10 µM) | 0.144 | 116% (inactive) |
| CC(=O)N[C@@H](CCC(N)=O)C(=O)O [aceglutamide] (10 µM) | -0.137 | 105% (inactive) |
| CC1(C)S[C@@H]2[C@H](NC(=O)Cc3ccccc3)C(=O)N2[C@H]1C(=O)O [benzylpenicillin] (10 µM) | -0.0812 | 114% (inactive) |
| O=C1CCCC(=O)C1C(=O)c1ccc(C(F)(F)F)cc1[N+](=O)[O-] [nitisinone] (10 µM) | 0.0537 | 110% (inactive) |
| CN1C(CSCC(F)(F)F)Nc2cc(Cl)c(S(N)(=O)=O)cc2S1(=O)=O (centres undefined) [polythiazide] (10 µM) | 0.2 | 100% (inactive) |
| CNCc1cc(-c2ccccc2F)n(S(=O)(=O)c2cccnc2)c1 [vonoprazan] (10 µM) | 0.00653 | 114% (inactive) |
| C[N+]1(C)CCC(OC(=O)C(c2ccccc2)c2ccccc2)CC1 (10 µM) | 0.103 | 114% (inactive) |
| O=c1c(O[C@@H]2O[C@H](CO)[C@H](O)[C@H](O)[C@H]2O)c(-c2ccc(O)c(O)c2)oc2cc(O)cc(O)c12 [hyperin] (10 µM) | -0.0819 | 112% (inactive) |
| CC(=O)Nc1ccc(C(=O)Nc2ccccc2N)cc1 [tacedinaline] (0.833333 µM) | -0.0863 | 110% (inactive) |
| COc1cc(C(=O)N2CCC(N3CCN(C)CC3)CC2)ccc1Nc1ncc2c(n1)N(C)c1ccccc1C(=O)N2C (0.833333 µM) | 0.0522 | 100% (inactive) |
| Oc1ccc(Cl)c2cccnc12 [cloxyquin] (10 µM) | -0.13 | 109% (inactive) |
| COc1cc2ncnc(Nc3ccc(Cl)cc3F)c2cc1OC (10 µM) | -0.174 | 117% (inactive) |
| CC(=O)Nc1ccc(S(=O)(=O)c2ccc(NC(C)=O)cc2)cc1 [acedapsone] (10 µM) | 0.233 | 98% (inactive) |
| CCCSc1ccc2[nH]c(NC(=O)OC)nc2c1 [albendazole] (0.833333 µM) | 0.0557 | 98% (inactive) |
| Nc1nc(NC2CC2)cc(-c2cccc(Cl)c2Cl)n1 (10 µM) | 0.121 | 97% (inactive) |
| O=C1c2cccc(O)c2C(=O)c2c(O)cc(CO)cc21 [aloe-emodin] (10 µM) | 0.29 | 101% (inactive) |
| CO[C@@H]1[C@@H](O[C@@H]2O[C@H](C)[C@@H](O[C@H]3C[C@@](C)(O)[C@@H](OC(=O)CC(C)C)[C@H](C)O3)[C@H](N(C)C)[C@H]2O)[C@@H](CC=O)C[C@@H](C)[C@@H](O)/C=C/C=C/C[C@@H](C)OC(=O)C[C@H]1OC(C)=O [josamycin] (10 µM) | -0.0313 | 113% (inactive) |
